# Test results taken from ChEMBL document CHEMBL3988442, “University of Dundee, Small-Polar-MMV Screening Library” (2021).
# Among all 69,000 compounds or so, about 1,000 (1.4%) showed an effect of 50% or more. For the sample, strong results were picked, then their nearest neighbours and some compounds at random.
# Test system: Leishmania donovani
# Experiment: Leishmania intramacrophage assay
# Format: functional, organism-based
# Parameters: scale not given: in the data most compounds retested in dose-response had high values
structure (smiles),measurement,setting,value
OCCN1CCC(CNCc2ccc(Br)cc2)CC1,Percent Effect,"30.3 µM, […]",77.88%
OCCN1CCC(CNCc2ccc(N3CCCCC3)cc2)CC1,Percent Effect,"30.3 µM, […]",79.78%
CCc1ccc(CNCC2CCN(CCO)CC2)cc1,Percent Effect,"30.3 µM, […]",73.93%
Cc1ccc(CNCC2CCN(CCO)CC2)cc1,Percent Effect,"30.3 µM, […]",-12.85%
OCCN1CCC(CNCc2cn(-c3ccccc3)nn2)CC1,Percent Effect,"30.3 µM, […]",-6.29%
CS(=O)(=O)c1ccc(CNCC2CCN(CCO)CC2)cc1,Percent Effect,"30 µM, 30.03 µM",7.016%
NC(=O)c1ccc(CNCC2CCN(CCO)CC2)cc1,Percent Effect,"30.3 µM, […]",-0.3402%
Cc1ncccc1CNCC1CCN(CCO)CC1,Percent Effect,30 µM,29.11%
N#Cc1ccc(CNCC2CCN(CCO)CC2)cc1,Percent Effect,"30 µM, 30.03 µM",18.87%
Cn1cc(CC2CC(=O)N(Cc3ccccc3OC(F)F)C2=O)cn1 (stereo unspecified),Percent Effect,"30.3 µM, […]",7.915%
Cl.NC1CCN(C(=O)c2c(F)cccc2Br)CC1,Percent Effect,"30.3 µM, […]",2.162%
COc1ccc([C@@H]2CN(c3cnccn3)C[C@H]2N(C)C)cc1,Percent Effect,"30.3 µM, […]",-8.819%
CC(C)Cn1cc(NC(=O)NC(C)(C)c2nccs2)cn1,Percent Effect,"30.3 µM, […]",-3.295%
CCN(CC1CN(Cc2nccn2CC)CCO1)c1cccnn1 (stereo unspecified),Percent Effect,"30.3 µM, […]",7.569%
CCS(=O)(=O)N1CCC(NC(=O)c2cc(C(C)C)ccc2O)CC1,Percent Effect,30 µM,11.27%
CC(=O)N1CCC1c1cc(N2CCNC(=O)C2)nc(C)n1 (stereo unspecified),Percent Effect,"30.3 µM, […]",23.92%
Cc1cnc(CN2CCCC(c3cc(C(N)=O)[nH]n3)C2)o1 (stereo unspecified),Percent Effect,"30 µM, 30.03 µM",5%
c1ccc(-c2nnc(CN3CCOC(Cn4cccn4)C3)o2)cc1 (stereo unspecified),Percent Effect,30 µM,14.93%
Cn1ncc2c1CN(Cc1ccc(F)cc1)CC2COCC1CC1.O=C(O)C(F)(F)F.O=C(O)C(F)(F)F (stereo unspecified),Percent Effect,"30.3 µM, […]",51.09%
Cc1ccc(CN2Cc3nnn(C)c3C(COCC3CC3)C2)s1.O=C(O)C(F)(F)F (stereo unspecified),Percent Effect,"30.3 µM, […]",19.91%
Cc1ccc(CN2Cc3c(cnn3C)C(COCC3CC3)C2)s1 (stereo unspecified),Percent Effect,"30.3 µM, […]",92.44%
Cn1ncc2c1CN(Cc1cccnc1)CC2COCC1CC1.O=C(O)C(F)(F)F.O=C(O)C(F)(F)F.O=C(O)C(F)(F)F (stereo unspecified),Percent Effect,"30 µM, 30.03 µM",26.28%
Cn1cc(CN2Cc3c(cnn3C)C(COCC3CC3)C2)cn1.O=C(O)C(F)(F)F.O=C(O)C(F)(F)F (stereo unspecified),Percent Effect,"30.3 µM, […]",-2.121%
Cn1ncc2c1CN(Cc1ccccc1F)CC2COCC1CC1.O=C(O)C(F)(F)F.O=C(O)C(F)(F)F (stereo unspecified),Percent Effect,"30.3 µM, […]",24.46%
CNC(=O)[C@H]1C[C@@H]2CN(S(=O)(=O)c3ccc(C)cc3)C[C@@H]2N1C.O=C(O)C(F)(F)F,Percent Effect,"30.3 µM, […]",7.67%
CC(=O)Nc1nc(-c2ccc(F)cc2)c[nH]1,Percent Effect,"30.3 µM, […]",-6.024%
NCCC(=O)N1CCC2(CC1)CN(C(=O)Cc1ccc(Cl)cc1)CCO2,Percent Effect,"30.3 µM, […]",-0.5643%
CN1CC(=O)N(c2ccsc2)CC12CCN(S(C)(=O)=O)C2.O=C(O)C(F)(F)F (stereo unspecified),Percent Effect,"30 µM, 30.03 µM",2.434%
COCCN1C[C@@H]2[C@@H](OC)CCN(Cc3ccco3)[C@@H]2C1.O=C(O)C(F)(F)F.O=C(O)C(F)(F)F,Percent Effect,"30.3 µM, […]",5.523%
COCCN1C[C@@H]2[C@@H](OC)CCN(Cc3ccc(C)o3)[C@@H]2C1.O=C(O)C(F)(F)F.O=C(O)C(F)(F)F,Percent Effect,"30.3 µM, […]",53%
COCCN1C[C@H]2[C@@H](C1)N(Cc1ccc(C)o1)CC[C@H]2OC,Percent Effect,"30 µM, 30.03 µM",22.66%
CC(c1ccccn1)N(C)Cc1ccc(CCC(C)(C)O)cc1 (stereo unspecified),Percent Effect,"30.3 µM, […]",34.83%
CCC(CO)N(C/C(C)=C/c1ccco1)Cc1ccccn1 (stereo unspecified),Percent Effect,"30.3 µM, […]",3.364%
C/C(=C\c1ccco1)CN(C)C(C)c1ccccn1 (stereo unspecified),Percent Effect,"30.3 µM, […]",72.9%
O=C(c1cscn1)N1CCCCC1c1nc2cc(F)ccc2[nH]1 (stereo unspecified),Percent Effect,"30.3 µM, […]",28.33%
CCS(=O)(=O)NCCCNCc1c(C)nn(C)c1N(C)C,Percent Effect,30 µM,-21.2%
O=C(O)C(F)(F)F.O=C1CC(c2ccccc2)C2(CCN(CC3CC3)CC2)N1 (stereo unspecified),Percent Effect,"30 µM, 30.03 µM",17.34%
CCc1nc(C2CCCN2C(=O)Cc2cccs2)no1 (stereo unspecified),Percent Effect,30 µM,2.577%
Cc1cc(S(=O)(=O)NCC(C)(C)N)c(F)cc1F.Cl,Percent Effect,"30.3 µM, […]",25.52%
CCOc1nc2cnccc2n(CC(=O)NCc2ccco2)c1=O,Percent Effect,"30.3 µM, […]",-11.31%
CCn1nc(C)c2nc(C)nc(NCCCn3cccn3)c21,Percent Effect,"30.3 µM, […]",-10.11%
CCCc1nc(NCCCOC)c2c(n1)c(C)nn2CC,Percent Effect,"30.3 µM, […]",-43.63%
CCCc1nc(NCCc2ccccc2)c2c(n1)c(C)nn2CC,Percent Effect,"30.3 µM, […]",98.89%
CCCc1nc(NCCCO)c2c(n1)c(C)nn2CC,Percent Effect,"30 µM, 30.03 µM",3.921%
CCCc1nc(NCCCOCC)c2c(n1)c(C)nn2CC,Percent Effect,"30.3 µM, […]",51.09%
CCn1nc(C)c2nc(C)nc(NCCc3ccccc3)c21,Percent Effect,"30.3 µM, […]",36.57%
CCCc1nc(NCCOC)c2c(n1)c(C)nn2CC,Percent Effect,"30.3 µM, […]",9.64%
CCc1nc(NCCCn2cccn2)c2c(n1)c(C)nn2CC,Percent Effect,"30.3 µM, […]",-48.93%
CCCc1nc(NCCCn2cccn2)c2c(n1)c(C)nn2CC,Percent Effect,"30.3 µM, […]",56.39%
CCCNC(=O)CSCc1ccc(S(=O)(=O)N(C)C)o1,Percent Effect,"30.3 µM, […]",6.939%
Nc1nc2c(c(NCC(c3cccnc3)N3CCOCC3)n1)CCNC2 (stereo unspecified),Percent Effect,"30.3 µM, […]",45.62%
CCC(Nc1nnnn1-c1ccccc1)C(=O)NCc1cccs1 (stereo unspecified),Percent Effect,"30.3 µM, […]",14.73%
Cc1cnc(C(=O)N2Cc3ncn(C)c3C(COCC(C)C)C2)cn1.O=C(O)C(F)(F)F (stereo unspecified),Percent Effect,"30.3 µM, […]",30.84%
CN(CCc1noc(C2CC2)n1)C(=O)C1(N2CCCC2)CCCC1,Percent Effect,"30.3 µM, […]",28.86%
Cc1cc(NC(=O)NCCc2cccs2)n(C)n1,Percent Effect,"30 µM, 30.03 µM",-9.195%
O=C(CN1CCCS1(=O)=O)NCCOc1ccc2c(c1)CCC2,Percent Effect,"30 µM, 30.03 µM",22.18%
CCc1nc(C2CCCN2c2ncc(C(N)=O)cc2Cl)no1 (stereo unspecified),Percent Effect,"30.3 µM, […]",-6.943%
Cc1cccnc1NCCNC(=O)c1cnc(-c2cccs2)nc1O,Percent Effect,"30.3 µM, […]",22.97%
Cc1nc(-c2ncc(C(=O)NCCNc3ncccc3C)c(O)n2)cs1,Percent Effect,"30.3 µM, […]",28.4%
Cc1cccnc1NCCNC(=O)c1cnc(-c2ccccn2)nc1O,Percent Effect,"30.3 µM, […]",81.9%
O=C(c1occc1CN1C(=O)Cc2ccccc21)N1CCCCCC1,Percent Effect,"30.3 µM, […]",31.83%
Cc1cc(NC(=O)c2ccccc2Br)n(C)n1,Percent Effect,"30.3 µM, […]",-1.29%
CC(C1CCN(Cc2ccc(OC(F)F)cc2)CC1)N1CCOCC1 (stereo unspecified),Percent Effect,"30.3 µM, […]",57.26%
CC(C)Oc1cccc(CN2CCC(c3n[nH]c4ncccc34)CC2)c1,Percent Effect,"30.3 µM, […]",-3.157%
CC(C)Oc1cccc(CN2CCC(C(C)N3CCOCC3)CC2)c1 (stereo unspecified),Percent Effect,"30.3 µM, […]",60.52%
CC(C1CCN(Cc2cccc(OC(F)F)c2)CC1)N1CCOCC1 (stereo unspecified),Percent Effect,"30.3 µM, […]",37.87%
CC(C1CCN(Cc2ccccc2OC(F)F)CC1)N1CCOCC1 (stereo unspecified),Percent Effect,"30.3 µM, […]",38.92%
CC(C1CCN(Cc2ccc(N(C)C)nc2)CC1)N1CCOCC1 (stereo unspecified),Percent Effect,"30.3 µM, […]",35.27%
CN1CCN(C(=O)c2n[nH]c3c2CN(C2CCOC2)CC3)CC1 (stereo unspecified),Percent Effect,"30.3 µM, […]",7.447%
CCc1c(C)sc2c1c(N)nc(=O)n2CCN1CCCCC1,Percent Effect,"30.3 µM, […]",45.7%
OC(CN1CCC(c2ccn[nH]2)CC1)c1ccccc1F (stereo unspecified),Percent Effect,30 µM,30.71%
COC[C@@]12CCC[C@@H]1CN(C(=O)COC1CCCC1)C2,Percent Effect,"30.3 µM, […]",36.81%
CCOC1COC2(CCN(Cc3cccc(F)c3)CC2)C1.O=C(O)C(F)(F)F (stereo unspecified),Percent Effect,"30 µM, 30.03 µM",37.88%
CN(C)C(=O)COC1COC2(CCN(c3ncccn3)CC2)C1 (stereo unspecified),Percent Effect,"30.3 µM, […]",64.89%
CN(C)C(=O)CO[C@H]1CO[C@@]2(CCN(Cc3ccoc3)C2)C1,Percent Effect,"30.3 µM, […]",51.04%
COc1ccccc1CN1CC[C@]2(C[C@@H](OCC(=O)N(C)C)CO2)C1.O=C(O)C(F)(F)F,Percent Effect,"30.3 µM, […]",48.44%
CN(C)C(=O)COC1COC2(CCN(c3cccc(F)c3)CC2)C1.O=C(O)C(F)(F)F (stereo unspecified),Percent Effect,"30.3 µM, […]",52.62%
CN(C)C(=O)CO[C@H]1CO[C@@]2(CCN(Cc3ccsc3)C2)C1.O=C(O)C(F)(F)F,Percent Effect,"30.3 µM, […]",39.07%
Cc1ccc(N2CCC3(CC2)CC(OCC(=O)N(C)C)CO3)nn1 (stereo unspecified),Percent Effect,"30 µM, 30.03 µM",10.68%
COc1ccc(OCC(=O)NS(=O)(=O)c2ccc(Br)s2)cc1,Percent Effect,30 µM,-22.07%
Cc1occc1C(=O)N1CCCn2cnc(CN3CCCC3=O)c2C1,Percent Effect,"30.3 µM, […]",1.546%
CCOc1ccc(NC(C)=O)cc1S(=O)(=O)Nc1ccon1,Percent Effect,"30.3 µM, […]",32.01%
CC(C)C(=O)Nc1ncn(Cc2cccc(Br)c2)n1,Percent Effect,"30.3 µM, […]",26.25%
O=C(c1ccoc1)N1CC[C@@H]2O[C@@H](COCC3CCOCC3)CC[C@@H]21,Percent Effect,"30.3 µM, […]",5.212%
Cn1ncc(Cl)c1C(=O)N1CCC(c2nnsc2S(C)(=O)=O)CC1,Percent Effect,"30.3 µM, […]",50.11%
Cn1nc(C2CC2)cc1C(=O)N1CCC(c2nnsc2S(C)(=O)=O)CC1,Percent Effect,"30.3 µM, […]",16.49%
Cn1nccc1C(=O)N1CCC(c2nnsc2S(C)(=O)=O)CC1,Percent Effect,"30.3 µM, […]",17.02%
N#Cc1ccc(C(=O)N2CC[C@H]3[C@H]2CCN3CC2CCOCC2)cc1.O=C(O)C(F)(F)F,Percent Effect,"30.3 µM, […]",9.058%
Cc1nc(CNc2ccccc2CCC(F)(F)F)cs1,Percent Effect,"30.3 µM, […]",6.456%
Cc1cnc(NC(=O)c2csc(NCC(C)C)n2)s1,Percent Effect,"30.3 µM, […]",62.13%
O=C(Nc1nccs1)c1csc(NC2CCCC2)n1,Percent Effect,"30.3 µM, […]",48.24%
Cc1cnc(NC(=O)c2csc(NC3CCCC3)n2)s1,Percent Effect,"30.3 µM, […]",92.33%
O=C(Nc1ccccn1)c1csc(NC2CCCC2)n1,Percent Effect,"30.3 µM, […]",-23.02%
Cc1cccc(NC(=O)c2csc(NCC(C)C)n2)n1,Percent Effect,"30.3 µM, […]",-8.581%
CC(=O)NCC1CCC2(CCN(c3nccc(C4CCCC4)n3)CC2)O1 (stereo unspecified),Percent Effect,"30.3 µM, […]",3.551%
Cn1cc(N2CC3(COCCN(Cc4ccccn4)C3)OCC2=O)cn1.O=C(O)C(F)(F)F (stereo unspecified),Percent Effect,"30.3 µM, […]",33.72%
COc1cccc(C(=O)NCC2CCN(C(=O)c3ccoc3)CC2)c1,Percent Effect,"30.3 µM, […]",42%
CCn1cc(CN2C[C@H]3CC[C@@H]2CN(C(=O)c2ccncc2)C3)cn1,Percent Effect,"30.3 µM, […]",-21.9%
CCC(C)c1csc(NC(=O)Cc2csc(-c3nnc[nH]3)n2)n1 (stereo unspecified),Percent Effect,"30.3 µM, […]",56.95%
CC(C)c1nnc(NC(=O)Cc2csc(-c3nnc[nH]3)n2)s1,Percent Effect,"30.3 µM, […]",6.395%
CCC(C)c1csc(NC(=O)c2sc(-c3nnc[nH]3)nc2C)n1 (stereo unspecified),Percent Effect,"30.3 µM, […]",32.74%
